Cruzain inh noDet: cruzain (T. cruzi) inhibition without detergent; P25779; purified cruzain, Z-FR-AMC fluorescence, no detergent; Potency, µM, inactives show max response, negative = inhibition, most hits filed as inhibitors; 200,000 compounds, 2.3% hits; AID 1476;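 also: plate controls were enzyme without inhibitor for no effect and buffer without enzyme for full effect; nearly all actives have a fitted effect of over 40% in size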
Target sequence (P25779 123-467 limits assumed): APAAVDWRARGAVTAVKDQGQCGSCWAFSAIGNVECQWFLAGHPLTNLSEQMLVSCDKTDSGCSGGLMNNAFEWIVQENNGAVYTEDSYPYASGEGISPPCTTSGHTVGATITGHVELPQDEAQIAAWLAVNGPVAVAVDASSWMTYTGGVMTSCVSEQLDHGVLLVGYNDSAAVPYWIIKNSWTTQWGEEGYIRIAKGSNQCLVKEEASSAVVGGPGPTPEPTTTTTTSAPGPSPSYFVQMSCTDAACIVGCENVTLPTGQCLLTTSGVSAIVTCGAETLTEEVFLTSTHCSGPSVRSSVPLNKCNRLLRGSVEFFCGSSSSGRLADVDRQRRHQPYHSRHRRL
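Detergent-free condition (0.00005% Triton X-100) in acetate buffer pH 5.5 with DTT. 1.5 nM enzyme and compound were pre-mixed 15 min, then 2 uM Z-FR-AMC substrate added; reaction progress from fluorescence change between first and third reads (60 s).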
Cruzain Triton: inhibitors of Trypanosoma cruzi cruzain with detergent. Potency, µM, for inactives: max response, negative = inhibition, hits mostly inhibitors. P25779. 200,000 compounds, 0.43% hits. purified cruzain, Z-FR-AMC fluorescence, 0.01% Triton. AID 1478;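 also: plate controls were neutral wells for no effect and buffer without enzyme for full effect; nearly all actives have a fitted effect of over 40% in size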
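Purified cruzain (1.5 nM final) was preincubated with compounds for 15 min at room temperature in 100 mM sodium acetate pH 5.5, 5 mM DTT, 0.01% Triton X-100. Reaction started with 2 uM Z-FR-AMC; AMC fluorescence change over 60 s gave activity.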
* hit, by the source's call; ? = inconclusive. Hits are enriched below; roughly 2.5% of the tested compounds scored in any of these assays. Calls follow the shape of the dose curve; as a rule, active = well fitted curve in the direction sought with a large enough effect; inconclusive = small, poorly fitted or top-dose-only effect, or another doubt; inactive = no such curve, though single readings can be large; an effect the other way counts as inactive or inconclusive. Potency is read from the fitted curve at half-maximal effect.

SMILES	Cruzain inh noDet	Cruzain Triton
Cc1ccc(O)c(NC(=O)c2cc3nc4c(c(C(F)(F)F)n3n2)CCc2ccccc2-4)c1	10µM*	-2%
COC(=O)c1ccccc1NC(=O)CN1C(=O)C2CCCN2c2ncc(Cl)cc21 (configuration not stated)	10µM*	-2%
Cc1ccc(NS(=O)(=O)c2ccc(Cl)c(NC(=S)NC(=O)C3CCCCC3)c2)cc1Cl	32µM*	2%
Cc1cc(C(=O)CSc2nnc(-c3cccc(F)c3)n2N)c(C)n1Cc1ccc2c(c1)OCO2	20µM*	0%
Cn1cc(C(=O)NCc2ccc(Cl)cc2)c(=O)c2cc(S(=O)(=O)N3CCCCCC3)ccc21	-2%	-4%
Cc1ccc(N2C(=O)C(Cl)=C(N3CCOCC3)C2=O)cc1Cl	7.9µM*	7.1µM*
COc1cc2c(cc1NC(=S)NC(=O)c1c(OC)cccc1OC)oc1ccccc12	6.3µM*	-4%
CC1=Nc2cc(C(=O)NCCc3ccc(Cl)cc3)ccc2Sc2ccc(C)cc21	10µM*	-2%
CC(C)COC(=O)c1ccccc1C(=O)OCC(C)C	-1%	1%
COc1ccc(N2CCN(C(=O)CS(=O)(=O)c3cccc4nsnc34)CC2)cc1	-4%	-1%
Cc1cccc(OCCn2c(CCCO)nc3ccccc32)c1	3%	2%
NC(=S)N=Nc1c(O)[nH]c2cc(F)c(F)cc12	10µM*	14µM*
CSc1ccc(/C=C(\NC(=O)c2ccc(C)cc2)C(=O)Nc2cccc(C)c2)cc1	7.9µM*	0%
CCN(CC)c1nn2c(=O)c(C(=O)NCCc3ccc(C)cc3)cnc2s1	3%	-1%
CCC(=O)Nc1nnc(Sc2ccc(N(C)C)cc2)s1	-12%	1%
O=C(COC(=O)c1cc([N+](=O)[O-])ccc1NCc1ccccc1)NCc1ccccc1Cl	-84%	-5%
CCOC(=O)c1sc2ccccc2c1S(=O)(=O)Nc1c(C)cccc1C	-11%	-8%
Cc1sc2nc(C3CC3)nc(N3CCN(S(=O)(=O)c4ccc(F)cc4)CC3)c2c1C	16µM*	-2%
CN(C)c1nc(SCC#N)nc(N2CCOCC2)n1	-7%	4%
N#C/C(=C/c1cn(Cc2ccccc2Cl)c2ccccc12)C(=O)Nc1cccc(Cl)c1	3.2µM*	-2%
COc1ccc(NC(=O)COC(=O)c2ccc(OCc3ccc(Cl)cc3Cl)c(OC)c2)c(OC)c1	?	-2%
CCC(Oc1ccccc1)C(=O)Nc1cc(-c2ccccc2OC)nn1-c1ccccc1 (configuration not stated)	-27%	-1%
CCCNC(=O)c1ccccc1NC(=O)c1nsc2ccccc12	8%	1%
N[C@@H](Cc1c[nH]c2ccc([N+](=O)[O-])cc12)C(=O)O	-10%	2%
Cc1ccc(Cl)cc1N1CCN(C(=O)c2cc3c(-c4ccccc4F)nn(C)c3s2)CC1	-16%	-4%
SMILES	Cruzain inh noDet	Cruzain Triton
O=C(Nc1ccc([N+](=O)[O-])cc1)Nc1nc(-c2ccc(Cl)s2)cs1	5µM*	-1%
O=c1oc2cc(OCc3c(F)cccc3Cl)ccc2cc1-c1ccccn1	23%	0%
COC[C@@H](O)[C@@H](OC)[C@H](OC)[C@H](Cc1c(OC)cc(OC)cc1OC)OC	-9%	1%
CC(=O)c1cccc(NC(=O)c2nc3ccccc3nc2N2CCCCC2)c1	14%	-4%
CCCCn1c(=O)c2oc3ccccc3c2n(CC(=O)Nc2cc(C)ccc2C)c1=O	23%	-1%
C[C@@H](C(=O)Nc1ccc2ccccc2c1)[C@@H]1C[C@@]1(C)[C@@H](NS(=O)(=O)c1ccc2ccccc2c1)c1ccccc1	7.9µM*	4%
O=C(O)CCC(=O)NNC(=O)CCCOc1ccc(Cl)cc1Cl	-9%	2%
O=C(Nc1cc(-c2nc3ccccc3s2)ccc1Cl)c1ccc2c(c1)OCO2	?	5%
Cc1c(C)n(Cc2ccccc2)c2ccc(C(=O)NCc3ccccc3F)cc12	?	1%
O=C1/C(=C/c2cccc(F)c2)CSc2sccc21	-2%	-2%
COc1ccc(C2(C(=O)Nc3nncs3)CCCC2)cc1	-2%	2%
O=C(O)[C@H](C1NCCS1)N1C(=O)c2ccccc2C1=O (some centres not stated)	8%	0%
COC(=O)c1cc(=O)n(Cc2ccc3c(c2)OCO3)c(=Nc2ccc(F)c(Cl)c2)s1	20µM*	-2%
CC1(c2ccccc2)CC(C)(C)N2C(=O)/C(=C3\SC(=S)NC3=O)c3cccc1c32 (configuration not stated)	7.9µM*	-10%
[S-]C(=Nc1ccc(Cl)cc1)N[n+]1ccccc1	7.9µM*	20µM*
CCCCCCCCNc1nc(Cl)nc(NCc2ccco2)n1	16µM*	-2%
CC(C)N(C(=O)CSc1nn2c(=O)c(C(C)(C)C)nnc2s1)c1ccccc1	19%	-6%
O=C(Nc1ccc(Cl)c(C(F)(F)F)c1)C(Cc1ccccc1)NS(=O)(=O)c1cccc2nsnc12 (configuration not stated)	20µM*	-9%
O=c1c2[nH]c3ccccc3c2nc(SCc2cccc(F)c2)n1-c1ccccc1	?	-1%
O=C(Nc1ccc(N2CCCCC2)cc1)c1ccc(F)cc1	25µM*	4%
O=C(CN1C(=O)S/C(=C\c2ccc(Cl)cc2)C1=O)NNC(=O)c1ccccc1O	20µM*	-6%
Cc1ccc(CN2C(=O)c3oc4ccc(C)cc4c(=O)c3C2c2ccc(O)cc2)cc1 (configuration not stated)	10%	-1%
N#Cc1c(NC(=O)CSc2ncn(-c3ccccc3)n2)sc2c1CCCC2	?	2%
CCc1nnc(NC(=O)CSc2nc(-c3ccccc3)cc(-c3ccc(OC)cc3)c2C#N)s1	13µM*	-3%
COc1ccc(C(=O)N/N=C(/C)c2ccc(N3CCCCC3)cc2)cc1	?	-15%
SMILES	Cruzain inh noDet	Cruzain Triton
COc1ccc2cc(CNc3ccc(OC)c(OC)c3)c(=O)n(CC(=O)Nc3ccc(C)cc3)c2c1	?	-6%
Cc1sc(NC(=O)C2CCCC2)c(C#N)c1C	-17%	-18%
c1ccc(Nc2ccc(Nc3ccccc3)cc2)cc1	2%	-7%
O=C(Cc1ccc(Cl)cc1)Nc1ccccc1Sc1ccccc1	-17%	-8%
COc1ccc(-c2nc3cnc(N4CCNCC4)nc3n(CCC#N)c2=O)cc1	-2%	0%
CCC=O	3%	1%
CC(=O)c1cc(-c2ccccc2)n(CCC(=O)Nc2cc(C)cc(C)c2)c1C	-3%	-11%
O=c1[nH]c(/C(Cl)=C/c2c(F)cccc2Cl)nc2cc(Cl)ccc12	?	-4%
CCOC(=O)c1cnn(-c2nc(C)nc3sc4c(c23)CCC4)c1N	?	4%
COc1ccccc1CN(Cc1cc2cc3c(cc2[nH]c1=O)OCCO3)Cc1nnnn1Cc1ccco1	?	-11%
NC1=N[C@H](c2ccc(Cl)cc2)N(c2ccc(S(=O)(=O)Nc3ncccn3)cc2)C(N)=N1	3%	-4%
CCC(=O)Nc1cc(-c2nc3cc(C)cc(C)c3o2)ccc1C	?	1%
Cc1cc(/C=C2/NC(=O)N(Cc3ccccc3F)C2=O)c(C)n1-c1ccccn1	?	-6%
Cc1ccc(-c2ccc(C(=O)NCc3ccc(Cl)cc3)o2)c2ccccc12	25µM*	?
O=S(=O)(c1ccccc1)N1CCC[C@@]2(CCN(c3ccccc3)C2)C1	16µM*	-6%
O=C(N/N=C/c1cccc([N+](=O)[O-])c1)c1cc2ccccc2o1	?	-17%
